Screens as filed in PubChem BioAssay.
An excerpt weighted towards active compounds, which were near 11% of everything screened.
BAZ2B inh – BAZ2B (human) inhibition. AlphaScreen BAZ2B-H3K14Ac peptide displacement. Potency, µM (doses to about 114 µM), without a hit: top-dose activity change, negative = inhibition, usual class: inhibitors. actives 4.4% (n = 360,000); note: % is set by controls: 0 for no effect and ±100 for the full control effect; nearly all actives have a fitted effect of over 60% in size
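BAZ2B 50 nM plus b-H3(5-23)K14Ac 50 nM, PBS pH 7.4/0.01% Tween-20, 30 min RT; compound added (max 110 uM), 30 min RT; streptavidin donor/Ni-chelate acceptor beads 10 ug/mL final, 20 min dark; AlphaScreen read.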
JMJD2A Tudor inh – JMJD2A Tudor domain (human) inhibition; AlphaScreen JMJD2A-Tudor / H3K4me3 peptide binding; Potency, µM (titrated, usually from 114 µM), inactives show at the top dose activity change, negative = inhibition, actives largely listed as inhibitors; actives 4.4% (n = 390,000); note: % is set by controls: 0 for no effect and ±100 for the full control effect; nearly all actives have a fitted effect of over 50% in size
G9a block – blocks human histone lysine methyltransferase G9a | Q96KQ7 | G9a H3K9 monomethylation, AlphaScreen, 2 h | Potency, µM (series often up to 102 µM), inactives show at the top dose activity, negative = inhibition, actives largely listed as inhibitors | actives 8.8% (n = 350,000); note: % is set by controls: 0 for no effect and ±100 for the full control effect; nearly all actives have a fitted effect of over 75% in size
Target sequence (Q96KQ7 913-1193 limits assumed): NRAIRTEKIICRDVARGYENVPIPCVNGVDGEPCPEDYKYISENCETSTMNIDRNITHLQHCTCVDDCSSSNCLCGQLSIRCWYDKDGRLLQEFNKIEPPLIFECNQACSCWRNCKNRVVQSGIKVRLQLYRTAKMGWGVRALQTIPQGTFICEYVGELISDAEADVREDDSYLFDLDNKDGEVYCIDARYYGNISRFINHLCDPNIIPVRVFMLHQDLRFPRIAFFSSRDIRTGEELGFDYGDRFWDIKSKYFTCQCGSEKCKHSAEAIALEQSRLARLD
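Signal arises when biotinylated H3K9 peptide, once monomethylated, bridges streptavidin donor and antibody-captured acceptor beads. Enzyme at 20 nM was preincubated 15 min with test compounds; peptide 500 nM and SAM 20 uM then reacted for 2 h.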
L3MBTL1 inh – blocks human L3MBTL1; Q9Y468; AlphaScreen L3MBTL1–H3K9me1 peptide binding; Potency, µM (titrated, usually from 57.1 µM), without a hit: top-dose activity, negative = inhibition, actives largely listed as inhibitors; actives 0.66% (n = 230,000); AID 485360; note: % is set by controls: 0 for no effect and ±100 for the full control effect; nearly all actives have a fitted effect of over 60% in size
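L3MBTL1 50 nM + b-AHA-H3(1-15)K9me1 75 nM, 30 min RT; compound added, 30 min RT; streptavidin donor/Ni-chelate acceptor beads 10 ug/mL each final, 30 min RT dark; AlphaScreen read.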
HP1b chromo inh – blocks HP1-beta chromodomain binding to methylated histone tails; AlphaScreen HP1-beta / biotin-H3K9me3 peptide binding; Potency, µM (highest dose often 114 µM), without a hit: top-dose activity change, negative = inhibition, usual class: inhibitors; actives 0.56% (n = 390,000); P83916; note: nearly all actives have a fitted effect of over 70% in size
Target sequence (P83916 whole entry, looked up): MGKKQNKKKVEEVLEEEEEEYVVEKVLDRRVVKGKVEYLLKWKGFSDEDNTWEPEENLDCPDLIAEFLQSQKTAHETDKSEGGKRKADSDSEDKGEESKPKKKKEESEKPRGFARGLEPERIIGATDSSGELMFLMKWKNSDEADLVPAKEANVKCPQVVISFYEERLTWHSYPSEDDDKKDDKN
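HP1-beta protein (50 nM final) preincubated 30 min at room temperature with biotinylated H3(1-18)K9me3 peptide (50 nM) in PBS pH 7.4, 0.01% Tween-20, then compound added for 30 min. AlphaScreen streptavidin donor/nickel chelate acceptor beads (10 ug/mL final), 30 min dark, luminescence read.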
Numbers without * were called inactive; ? = inconclusive; . = not tested or not shown; ! = a repeat was not active; [ ] = dose if it differs, or a comment. Calls come from the whole dose curve; as a rule, active = well fitted inhibition curve with a large enough effect; inconclusive = small, poorly fitted or top-dose-only effect; inactive = no such curve, though single readings can be large or run the other way. Potency is the fitted concentration of half-maximal effect.

SMILES	BAZ2B inh	JMJD2A Tudor inh	G9a block	L3MBTL1 inh	HP1b chromo inh
Cc1cccc(C(=O)NNS(=O)(=O)c2ccc(F)cc2)c1O	-11.5%	2µM*	3.8%	1.5%	25.6%
Cc1ccc(S(=O)(=O)N2[C@@H](c3ccc(Cl)cc3)C(C(=O)O)=CC[C@H]2c2ccc(C(C)C)cc2)cc1	79.4µM*	-18.0%	14.5%[2.33 µM]	-6.7%	15.1%
Cc1cccc(N2CCN(C(=O)c3cnn(-c4ccccc4)c3C3CCN(C(=O)OC(C)(C)C)CC3)CC2)c1C	-18.5%[57.1 µM]	?	-45.3%[59 µM]	.	-10.8%
N#CCCNC(=O)CCN1CCCCC1	-7.0%	-6.8%	56.2µM*	.	7.6%
CC(C)(C)NC(=O)C[C@H]1C[C@H](C(=O)N2CCOCC2)[C@@]2(C)c3[nH]c4cc(-c5ccco5)ccc4c3CCN2C1=O	.	?	.	-3.6%	0.1%
COCCCNCCCCOc1ccccc1-c1ccccc1	70.8µM*	79.4µM*	14.1µM*	-2.1%	?
CCOC(=O)c1cc(C)nc(Sc2ccc(C)cc2)c1C#N	53.2%	84.5%	.	59.3%	113.6%
O=C1C2C3C=CC(C3)C2C(=O)N1c1ccc2c(c1)OCO2 (stereo not given)	12.1%	-9.8%	-46.8%	11.1%	34.5%
Nc1c(-c2nc(-c3ccncc3)no2)nnn1CC(=O)Nc1ccccc1	-38.2%	-29.0%	-21.8%[59 µM]	.	191.1%
O=C(O)COc1ccccc1C(Nc1ccccn1)c1cc(Cl)c2cccnc2c1O (stereo not given)	39.8µM*	79.4µM*	7.94µM*	13.1%	?
CC(=O)N[C@@H](CCC(=O)O)C(=O)O	.	.	5.1%[12.7 µM]	.	.
COc1ccc(/C=N/Nc2cc(N(C)C)nc(N(C)C)n2)cc1	50.1µM*	?	4.47µM*	-9.8%	?
O=C(O)CCS(=O)(=O)c1cccc2cccnc12	-4.2%	-0.6%	?	3.8%	1.8%
CCOC(=O)c1cccc(NC(=O)CCS(=O)(=O)c2ccc3c(c2)CC(=O)N3C)c1	-2.5%	-25.6%	-1.1%[59 µM]	.	47.1%
COc1cc(/C=C(\CC(=O)O)c2nc3ccccc3s2)cc(OC)c1O	-26.4%	15.8µM*	14.1µM*	-8.8%	11.6%
COc1cccc(/C=N/NC(=O)c2cc3cc([N+](=O)[O-])ccc3s2)c1O	22.4µM*	63.1µM*	?	?	?
CCCOc1cc(N)ccc1C(=O)OCCN(CC)CC	-4.6%	-10.8%	-4.1%[59 µM]	-0.3%	34.3%
COc1ccc(/C=N/N2CCN(C3c4ccccc4-c4ccccc43)CC2)cc1OC	-34.5%	-21.8%	7.6%[59 µM]	-7.7%	8.8%
C[N+]1(CCCCSc2ccc(O)cc2)CCCCC1	?	-2.8%	?	4.9%	3.0%
CC(=O)c1ccc(NC(=O)Cn2c(-n3nc(C)cc3C)nc(C)c(C)c2=O)cc1	-5.7%	-17.9%	3.98µM*	.	39.7%
CCOC(=O)C1CCN(C(=O)CN2C(=O)CSc3ccc(S(=O)(=O)N4CCOCC4)cc32)CC1	-13.2%	-3.5%	-6.1%	.	35.7%
Nc1[nH]n2c(=O)cc(-c3ccccc3)nc2c1N=Nc1ccc(S(N)(=O)=O)cc1	?	?	35.5µM*	-17.3%	-13.8%
COc1ccc(OC)c(CN2CCN(Cc3cc(OC)c(OC)c(OC)c3)CC2)c1	79.4µM*	22.4µM*	-9.0%[0.501 µM]	0.8%[2.29 µM]	?
CCOc1ccc(-n2c(=O)c3c(C)c(C)sc3n(CC(=O)C(C)(C)C)c2=O)cc1	34.3%	-0.3%	39.3%[59 µM]	.	55.9%
CC[C@]12c3[nH]c4ccccc4c3CCN1C(=O)C(CC(=O)NCc1ccco1)C[C@@H]2C(=O)N1CCN(C(=O)c2ccco2)CC1 (stereo not given in full)	.	-24.0%	.	-0.2%	7.2%
CC(=O)N/C(=C\c1ccccc1)C(=O)OCc1ccccc1	4.6%	-12.9%	.	.	28.6%
Cc1cccc(CSc2ccc3nnc(-c4cccnc4)n3n2)c1	-1.8%	-2.1%	-5.3%[59 µM]	3.7%	19.7%
CCOC(=O)c1c(N2C(=O)Nc3ccccc3N2O)sc2c1CCCC2	-0.4%	-6.5%	6.7%[59 µM]	0.4%	13.8%
CCc1[nH]c(=O)[nH]c1C(C)S(=O)(=O)c1ccc(C)cc1 (stereo not given)	-19.0%	-26.8%	1.58µM*	.	?
